ELG1 DNA repair: ELG1-dependent DNA repair inhibition; HEK293T ELG1-luciferase reporter, luminescence, 16 h; DNA damage induced by 5-fluorouridine; Potency, µM (series often up to 46.1 µM), for the others: at the top dose activity change, negative = inhibition, hits mostly inhibitors; 2.3% of 330,000 active; AID 504467; also: % is scaled to controls: 0 for no effect and ±100 for the full control effect; nearly all actives have a fitted effect of over 55% in size
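HEK293T cells expressing luciferase-tagged ELG1 (2,000/well) received 5-Fluorouridine plus compound or DMSO for 16 hr at 37 °C. Luciferase was read by ONE-Glo luminescence after 30 min at room temperature.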
NPC1 prom act: activators of NPC1 promoter | Potency, µM (doses to about 9.22 µM), inactives show top-dose activation, most hits filed as activators | Huh7 NPC1 promoter luciferase reporter, 24 h | AID 485313 | 2.4% of 320,000 active; also: % of control where 0% means no effect; nearly all actives have a fitted effect of over 60% in size
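In 1536-well qHTS, Huh7 cells harboring an NPC1 promoter–luciferase construct received compound for 24 h; activation was quantified by luminescence following luciferase reagent addition.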
Rab9 promoter act: Rab9 promoter activation; Huh7 Rab9 promoter-luciferase reporter, luminescence, 24 h; Potency, µM (doses to about 9.22 µM), for the others: at the top dose activation, negative = inhibition, usual class: activators; 2.8% of 320,000 active; also: % of control where 0% means no effect; nearly all actives have a fitted effect of over 60% in size
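Rab9 promoter-driven luciferase in stably transfected Huh7 cells; 1500 cells/well rested 2 h, exposed to compound in DMSO for 24 h at 37 °C, 5% CO2. Luminescence read 10 min after adding luciferase reagent at ambient temperature.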
ELG1 genotox: genotoxicity induction in ELG1-luciferase HEK293T cells; Potency, µM (highest dose often 46 µM), inactives show at the top dose activity change, positive = activation, hits mostly activators; HEK293T ELG1-luciferase reporter, luminescence, 16 h; 1.3% of 330,000 active; also: % of control where 0% means no effect; nearly all actives have a fitted effect of over 60% in size
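Cells (2,000/well) expressing the ELG1-luciferase fusion are dosed by pin tool and kept 16 hr at 37 °C, 5% CO2. Signal comes from ONE-Glo luciferase reagent after 30 min at room temperature.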
FLuc modulator: counter-screen for miR-21 project: firefly luciferase inhibitors or activators | purified FLuc, Km substrates, luminescence inhibition | P08659 | Potency, µM (titrated, usually from 57.5 µM), for the others: top-dose activity change, negative = inhibition, actives largely listed as inhibitors | 6.9% of 360,000 active;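 also: plate controls were vehicle for no effect and reference inhibitor for full effect; nearly all actives have a fitted effect of over 55% in size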
Target sequence (P08659 whole entry, looked up): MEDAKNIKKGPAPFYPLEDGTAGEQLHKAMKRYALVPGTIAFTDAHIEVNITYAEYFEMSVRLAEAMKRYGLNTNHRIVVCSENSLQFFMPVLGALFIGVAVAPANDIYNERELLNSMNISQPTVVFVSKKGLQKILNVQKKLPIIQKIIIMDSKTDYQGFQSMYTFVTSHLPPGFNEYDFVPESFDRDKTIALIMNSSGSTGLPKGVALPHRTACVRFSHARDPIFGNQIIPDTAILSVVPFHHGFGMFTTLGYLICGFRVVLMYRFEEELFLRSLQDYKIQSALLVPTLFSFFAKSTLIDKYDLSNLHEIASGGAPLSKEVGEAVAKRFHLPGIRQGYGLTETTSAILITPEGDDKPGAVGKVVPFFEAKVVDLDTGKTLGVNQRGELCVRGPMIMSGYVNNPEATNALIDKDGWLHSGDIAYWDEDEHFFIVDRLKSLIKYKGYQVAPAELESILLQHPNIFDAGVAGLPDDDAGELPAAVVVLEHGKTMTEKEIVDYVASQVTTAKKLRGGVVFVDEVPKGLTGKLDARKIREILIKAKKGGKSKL
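Purified P. pyralis luciferase, 10 nM final, with Km-level 10 uM D-luciferin and 10 uM ATP in 50 mM Tris acetate pH 7.5, 10 mM Mg acetate, 0.01% Tween-20, 0.05% BSA; 6-point qHTS titration about 60 µM downward; luminescence read.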
SMN2 splice up: SMN2 splice variant enhancement; HEK293 SMN2-luciferase splicing reporter, luminescence, 30-36 h; Potency, µM (series often up to 46.1 µM), without a hit: at the top dose activity change, positive = activation, usual class: activators; 2.8% of 210,000 active; also: % of control where 0% means no effect; nearly all actives have a fitted effect of over 55% in size
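qHTS luciferase splicing reporter: luminescence rises when SMN2 exon 7 is included in transfected HEK293 cells. Compound exposure lasted 30-36 h at 37C, with 4.5 mM final sodium butyrate as control, followed by a ONE-Glo read.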
* = called active by the depositor; ? = inconclusive; · = not tested or not shown; [ ] = another dose, or the depositor's remark. A selection: hits, their analogues and other compounds. The true share with any hit is near 9.2%. Calls follow the shape of the dose curve; as a rule, active = well fitted curve in the direction sought with a large enough effect; inconclusive = small, poorly fitted or top-dose-only effect, or another doubt; inactive = no such curve, though single readings can be large; an effect the other way counts as inactive or inconclusive. Potency is read from the fitted curve at half-maximal effect.

SMILES	ELG1 DNA repair	NPC1 prom act	Rab9 promoter act	ELG1 genotox	FLuc modulator	SMN2 splice up
CCOc1ccc(/C=C2\SC(=S)N(CCC(=O)Nc3cccc(C(=O)O)c3)C2=O)cc1	25%	29%	?	?	2.1µM*	·
CC(C)(C)c1ccc(C(=O)NNC(=O)c2ccc(Cl)cc2)cc1	0%	-3%	-4%	3%	4%	7%
NS(=O)(=O)c1ccc(CCNC(=O)CCC(=O)c2cccs2)cc1	9%	-8%	-4%	-1%	0%	·
Cc1ccc(Nc2nc(N)nc(CSc3nncn3C)n2)cc1	?	3.2µM*	2.8µM*	?	13µM*	18µM*
CC(=O)Oc1ccccc1/C=C/c1nc2ccccc2c(=O)o1	-15%	?	?	1%	15µM*	·
CC(C)NC(=O)c1cc(-c2cccs2)on1	?	3.2µM*	2.8µM*	4.5µM*	15µM*	13µM*
O=C(CNC(=O)c1ccc(Br)o1)Nc1ccc(N2CCCCCC2)cc1	12%	-4%	-1%	3%	?	·
O=S(=O)(Nc1cccc(-c2ccc3nncn3n2)c1)c1ccc(Cl)s1	11%	-4%	1%	5%	-15%	8%
COc1ccccc1N1CCN(c2nc(N)c(C#N)c(CC#N)c2C#N)CC1	-7%	-5%	-1%	6%	0%	-16%
CN(C)c1ccc(C(=O)OCc2ccccc2)cc1	?	12%	8%	23µM*	12µM*	-1%
CCOC(=O)c1cc2sccc2n1CC(=O)C(C)(C)C	22%	-7%	1%	2%	0%	·
COc1ccc(-c2csc(Nc3ccccn3)n2)cc1OC	?	1.8µM*	2µM*	2.3µM*	6.7µM*	·
CC(=O)N1CCc2cc(N=NC3=C(O)CC(C)(C)CC3=O)ccc21	?	4µM*	1.6µM*	?	13µM*	?
Cc1cc(C)nc(N/N=C/c2sccc2C)n1	?	9%	4%	13%	?	?
Cc1ccc(OC(=O)N2CCOCC2)cc1	?	16%	19%	?	?	3%
O=c1c2c(nc3c(-c4ccc(Cl)cc4)c[nH]n13)CCC2	13µM*	-6%	-29%	-9%	?	-96%
CCS(=O)(=O)c1ccc2oc(Nc3ccc(OC)c(OC)c3)nc2c1	9%	9%	5%	12%	-18%	·
Cc1cc(/C=C2\NC(=O)NC2=O)c(C)n1-c1cccnc1	8%	22%	1%	17%	15µM*	·
c1ccc(CCNc2nc(-c3cccnc3)cs2)cc1	?	?	?	?	15µM*	?
COc1ccc(C(=O)Nc2ccc(C(=O)N3CCC(C)CC3)cc2)cc1OC	0%	-6%	-7%	1%	?	·
O=C1C2C3C=CC(C4CC34)C2C(=O)N1/N=C/c1c[nH]c2ccccc12 (stereo not given)	?	4µM*	2µM*	17%	1.9µM*	·
CN(C)CCn1c(=S)[nH]c2ccccc2c1=O	2%	14%	1%	5%	0%	11%
CCc1ccc(NC(=O)C(=S)NC2CCCCC2)cc1	?	0.79µM*	0.63µM*	8.2µM*	3µM*	·
COCCn1c(N)c(N(Cc2ccccc2)C(=O)C2=COCCO2)c(=O)[nH]c1=O	6%	2%	-1%	3%	-3%	·
Nc1c(-c2cccs2)cnc2c(-c3ccc(F)cc3)cnn12	?	0.45µM*	0.35µM*	2.6µM*	0.48µM*	·
SMILES	ELG1 DNA repair	NPC1 prom act	Rab9 promoter act	ELG1 genotox	FLuc modulator	SMN2 splice up
CCOC(=O)C1=C(Cc2ccc(OC)cc2)C(=O)c2ccccc2C1=O	7%	-14%	1%	28%	11µM*	-26%
CCc1cc(C(=O)Cc2nc3ccccc3s2)c(O)cc1OCC(=O)O	0%	2%	12%	2%	21µM*	·
Cc1cccc(-n2c(C)cc(C=C3C(=O)c4ccccc4C3=O)c2C)c1	?	?	?	?	0.85µM*	-21%
NS(=O)(=O)c1cccc(NC(=O)COC(=O)CCc2ccccc2)c1	2%	-2%	0%	0%	-3%	·
COc1ccc(-c2nc3ccccc3o2)cc1NC(=O)c1cc(Br)ccc1OC	·	·	·	·	1%	-8%
Cc1cc(Cl)ccc1NC(=O)c1cc2ccccn2n1	·	·	·	·	4.8µM*	·
O=C(Nc1nc(-c2ccc(Cl)cc2)cs1)C1CCCO1 (stereo not given)	?	27%	?	?	15µM*	25%
CC(Sc1nc2ccccc2c(=O)n1C)C(=O)Nc1ccc2c(c1)OCCO2 (stereo not given)	-22%	-15%	-25%	-3%	-19%	·
Cc1nn(Cc2ccc(Cl)c(Cl)c2)c(C)c1NC(=O)c1cc(CC(C)C)on1	?	-5%	-3%	?	1%	-70%
O=C(/C=C/c1ccc([N+](=O)[O-])cc1)c1ccco1	-12%	-10%	4%	-2%	-7%	·
COc1ccc(NC(=O)Cn2c(=O)cnc3ccccc32)cc1S(=O)(=O)N1CCCCC1	1%	-1%	-2%	-2%	0%	·
COc1ccc(CN(C(=O)c2cc(=O)c3ccccc3o2)C2CCS(=O)(=O)C2)cc1 (stereo not given)	?	-3%	-1%	1%	4%	·
Cc1cccc(OCC(=O)Nc2cccc(C(=O)Nc3ccccc3C(=O)O)c2)c1	11%	1%	-1%	-2%	?	18%
O=c1c2sc(-c3ccccc3)cc2nc2n1CCC2	?	0.56µM*	0.45µM*	?	1.3µM*	2.2µM*
NS(=O)(=O)c1ccc(Cl)cc1[N+](=O)[O-]	0%	-2%	-2%[1.84 µM]	13%	-1%	·
O=C(CN1CCCC1)Nc1nc(-c2ccc3c(c2)CCN3C(=O)c2ccccc2F)cs1	?	20%	13%	-15%	24µM*	·
Cc1ccc(S(=O)(=O)N2CCOCC2)cc1NC(=O)CSc1nnc2cc(C)c3ccccc3n12	18µM*	0%	-3%	-6%	?	-37%
COc1cc(NC(=O)c2cc(-c3cccc(OC)c3)n[nH]2)cc(OC)c1	·	·	·	·	12µM*	·
O=C(Oc1ccc(-c2ccccc2)cc1)N1CCCCC1	·	·	·	·	8.5µM*	?
COCCN=c1scc(-c2ccc3c(c2)NC(=O)CO3)n1/N=C(\C)c1ccc(O)cc1	18µM*	0%	-7%	-13%	0%	·
COc1ccc(C2CC(c3ccccc3)=NN2C(=O)COC(=O)c2ccc(S(C)(=O)=O)cc2)cc1 (stereo not given)	?	-1%	-2%	0%	2%	·

Screening results deposited in PubChem BioAssay by National Center for Advancing Translational Sciences (NCATS).
